# Test results published in PubChem BioAssay (NCI).
# This is part of a sample that, as a whole, favours compounds with a hit. Of some 79,000 tested, about 15% had one in any assay. Values without a mark were called inactive. Calls of active or inactive are those of the source. Rule as the data show it: active = growth inhibition above about 70%; inactive = the rest.
# Key:
# [1] = NCI Yeast Anticancer Drug Screen. Data for the rad50 strain (AID 155);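 also: 0% = growth of vehicle-only cultures of the same strain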; details: S. cerevisiae rad50 strain growth inhibition, hits give high values
# How it was run: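 Growth of the mutant yeast was measured after compound exposure and referenced to vehicle-treated cultures.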
# [2] = NCI Yeast Anticancer Drug Screen. Data for the mec2-1 strain (AID 157); details: S. cerevisiae mec2-1 strain, hits give high values
# How it was run: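 mec2-1 yeast strain, carrying an alteration in DNA damage repair or cell cycle control, was exposed to compounds; growth inhibition was measured relative to vehicle-treated controls.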
# [3] = NCI Yeast Anticancer Drug Screen. Data for the sgs1 mgt1 strain (AID 161);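 also: 0% = growth of cultures given vehicle only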; details: S. cerevisiae sgs1 mgt1 strain, hits give high values
# How it was run: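 Yeast cells carrying a defined DNA-repair defect were exposed to test compounds. Growth inhibition was measured relative to vehicle-treated controls.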
# [4] = NCI Yeast Anticancer Drug Screen. Data for the cln2 rad14 strain (AID 165);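 also: 0% = growth equal to vehicle treated cultures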; details: S. cerevisiae cln2 rad14 strain, hits give high values
# How it was run: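 Yeast carrying cln2 and rad14 alterations (cell cycle control and DNA damage repair) were exposed to compounds. Growth inhibition was measured against vehicle-treated controls.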
# [5] = NCI Yeast Anticancer Drug Screen. Data for the bub3 strain (AID 167); details: S. cerevisiae bub3 mutant strain, hits give high values
# How it was run: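 Whole-cell yeast assay. The mutant strain was incubated with compounds, and growth inhibition was determined by comparison with vehicle-treated cells.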
# [6] = NCI Yeast Anticancer Drug Screen. Data for the mlh1 rad18 strain (AID 175); details: S. cerevisiae mlh1 rad18 strain growth inhibition, hits give high values
# How it was run: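 Growth inhibition of the yeast strain was measured after compound exposure and expressed relative to vehicle-treated controls. The strain carries defined defects in DNA damage repair.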
# [7] = at 5.0 µM (retest, dose inferred, filed as 0.5)
# [8] = at 50.0 µM (retest, dose inferred, filed as 5.0)
Compound,"growth inhibition [1, 7]","growth inhibition [1, 8]",growth inhibition ([1]; at 50.0 µM),"growth inhibition [2, 7]","growth inhibition [2, 8]",growth inhibition ([2]; at 50.0 µM),"growth inhibition [3, 7]","growth inhibition [3, 8]",growth inhibition ([3]; at 50.0 µM),"growth inhibition [4, 7]","growth inhibition [4, 8]",growth inhibition ([4]; at 50.0 µM),"growth inhibition [5, 7]","growth inhibition [5, 8]",growth inhibition ([5]; at 50.0 µM),"growth inhibition [6, 7]","growth inhibition [6, 8]",growth inhibition ([6]; at 50.0 µM)
Cn1cccc1C(/C=C/c1ccccc1[N+](=O)[O-])c1cccn1C,-2%,20%,18.2%,4%,4%,6.4%,-12%,8%,20.9%,17%,37%,4.35%,-3%,41%,17.6%,-15%,21%,20.2%
Cc1ccc(S(=O)(=O)OC(C=O)C(O)C(O)COC(c2ccccc2)(c2ccccc2)c2ccccc2)cc1 (stereo not given),98% (active),98% (active),87.8% (active),98% (active),98% (active),84.5% (active),95% (active),95% (active),86.4% (active),99% (active),99% (active),84.8% (active),98% (active),98% (active),88.5% (active),99% (active),99% (active),85.2% (active)
CC(=O)Nc1ccc2c(c1)Cc1cccc(F)c1-2,11%,14%,70.3% (active),6%,5%,17.7%,14%,3%,22.4%,29%,7%,9.1%,17%,8%,61.9%,-2%,1%,32.1%
CN(C)CC/C(=N\Nc1ccc(Cl)c(Cl)c1)c1ccccc1,88% (active),99% (active),99.5% (active),69%,100% (active),97.9% (active),98% (active),100% (active),99.6% (active),34%,99% (active),99.5% (active),82% (active),100% (active),99.6% (active),95% (active),99% (active),99.2% (active)
COC(=O)N/N=C(\c1ccc(O)cc1)C(C)C1(O)C(=O)Nc2ccccc21 (stereo not given),-16%,35%,-19.5%,6%,20%,7.45%,7%,26%,16.9%,-2%,23%,-30.2%,1%,34%,-0.8%,-3%,28%,14.2%
[N-]=[N+]=Nc1c([N+](=O)[O-])c(Cl)nc2ccccc12,27%,95% (active),86% (active),22%,99% (active),90.7% (active),34%,99% (active),92% (active),11%,87% (active),90.5% (active),50%,99% (active),90.6% (active),36%,98% (active),88.2% (active)
COC(=O)C(=[N+]=[N-])C(=O)c1ccc(Cl)cc1,2%,30%,81% (active),2%,13%,96.2% (active),2%,40%,50.7%,0%,19%,44.4%,-14%,-14%,28.9%,-3%,18%,40.5%
CCCCCC(Oc1ccc(Cl)cc1)C(=O)O (stereo not given),2%,84% (active),81.7% (active),2%,83% (active),58.5%,3%,85% (active),80.2% (active),-1%,87% (active),75.5% (active),7%,87% (active),71.5% (active),-15%,89% (active),83.2% (active)
CC1CCN(CC(=O)N2c3ccccc3Sc3cc4ccccc4cc32)CC1,4%,15%,10.2%,4%,-20%,13.6%,-15%,12%,-14.6%,-37%,-4%,23.8%,-4%,7%,-3.9%,-4%,8%,-2.5%
CN=C1NS(=O)(=O)c2ccccc21,2%,0%,15.8%,8%,1%,-6.15%,4%,-1%,3.4%,0%,2%,19.1%,11%,39%,-0.85%,0%,8%,-2.4%
C/C(=C\N1CCN(c2ccc(Cl)cc2)C(C)C1)C(=O)c1ccccc1 (stereo not given),7%,89% (active),52.9%,4%,92% (active),30.7%,15%,89% (active),79.8% (active),-2%,86% (active),27.8%,-1%,92% (active),24.9%,4%,87% (active),57.3%
Cc1cc(C(O)(C(F)(F)F)C(F)(F)F)c(I)c(C(O)(C(F)(F)F)C(F)(F)F)c1,100% (active),100% (active),97.3% (active),99% (active),100% (active),99.2% (active),99% (active),100% (active),99.2% (active),98% (active),99% (active),89.8% (active),99% (active),99% (active),98.7% (active),99% (active),99% (active),98.5% (active)
Nc1ccccc1Sc1ccc(C(F)(F)F)cc1[N+](=O)[O-],-1%,23%,99.1% (active),2%,30%,99% (active),0%,23%,99.2% (active),-2%,22%,94.7% (active),6%,26%,98.7% (active),-1%,19%,98.9% (active)
O=C(O)CCC(=O)NNc1ccccc1,8%,68%,57.9%,-1%,66%,85.9% (active),12%,58%,61.9%,8%,81% (active),83.2% (active),14%,91% (active),90.3% (active),20%,94% (active),86.1% (active)
CC(/C=C/C(O)=C1/C(=O)CNC1=O)=C\[C@@H](C)[C@H]1O[C@@]2(C)O[C@H](C(=O)[C@@H]3O[C@@]32C)[C@@H]1C,98% (active),99% (active),91.8% (active),99% (active),99% (active),94.5% (active),98% (active),98% (active),94.2% (active),97% (active),95% (active),90.8% (active),98% (active),99% (active),93.4% (active),98% (active),98% (active),90.3% (active)
OCCC1CCN(CC/C=C2/c3ccc(F)cc3Sc3ccc(C(F)(F)F)cc32)CC1,26%,59%,37.4%,7%,45%,62.9%,21%,68%,82.6% (active),18%,52%,71.4% (active),4%,38%,64.5%,24%,56%,88.2% (active)
COCC(O)Cn1cc([N+](=O)[O-])nc1C (stereo not given),4%,-1%,2.7%,1%,-3%,-5.25%,-1%,2%,-4.8%,0%,-2%,9.45%,-4%,-4%,19.2%,6%,4%,9.4%
CC(=O)c1cccc(NC(=O)C(=O)NNc2n[nH]c(=S)n2N)c1,16%,95% (active),89.4% (active),-20%,94% (active),94.1% (active),6%,90% (active),92.9% (active),19%,77% (active),92.4% (active),-19%,95% (active),92.8% (active),19%,94% (active),91.1% (active)
Cc1cnc(Sc2ncccc2[N+](=O)[O-])[nH]c1=O,2%,7%,-7%,-3%,21%,43.1%,5%,14%,29.1%,-3%,2%,26.1%,6%,9%,-2.7%,0%,24%,27.9%
CS(=O)(=O)Nc1ccc(Nc2c3ccccc3nc3ccccc23)cc1,13%,25%,91.8% (active),-7%,-11%,25.6%,6%,20%,14.3%,-14%,-3%,18.9%,10%,-2%,37.9%,1%,13%,35.1%
